# Results: PubChem BioAssay (NCI)
# The panel holds about 83,000 compounds, 20% with a hit somewhere; the sample as a whole holds those more often.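 Results are percent growth after 48 hours of single-concentration exposure. 100 means growth as in untreated cells, lower positive values show inhibition; negative values down to -100 show cell death.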 Values without a mark were called inactive. The source made the active and inactive calls. Rule for the calls: active = growth percent below 10; inactive = the rest.
# Legend:
# Test in all cases: NCI-60 one-dose screen, 48 h (100 = growth as untreated, 0 = no growth, -100 = all killed)
# Conditions in all cases: 10 µM
# RPMI-8226 leukemia = system: RPMI-8226 leukemia
# OVCAR-8 ovarian = system: OVCAR-8 ovarian
# OVCAR-5 ovarian = system: OVCAR-5 ovarian
# OVCAR-4 ovarian = system: OVCAR-4 ovarian
# SK-OV-3 ovarian = system: SK-OV-3 ovarian
# IGROV1 ovarian = system: IGROV1 ovarian
# OVCAR-3 ovarian = system: OVCAR-3 ovarian
# HS 578T breast = system: HS 578T breast
# NCI/ADR-RES ovarian = system: NCI/ADR-RES ovarian
# T-47D breast = system: T-47D breast
SMILES,growth (RPMI-8226 leukemia),growth (OVCAR-8 ovarian),growth (OVCAR-5 ovarian),growth (OVCAR-4 ovarian),growth (SK-OV-3 ovarian),growth (IGROV1 ovarian),growth (OVCAR-3 ovarian),growth (HS 578T breast),growth (NCI/ADR-RES ovarian),growth (T-47D breast)
COc1ccc(S(=O)(=O)Nc2c(/C=C\c3cc(OC)c(OC)c(OC)c3)ccc(OC)c2O)cc1,7.59% (active),-0.813% (active),29.5%,53%,18.5%,33.2%,-8.9% (active),-8.12% (active),-2.42% (active),82.2%
Clc1ccc(Nc2ccnc(NCCNc3ccnc4cc(Cl)ccc34)n2)cc1,-48.9% (active),16.9%,61.4%,24.9%,60%,-8.25% (active),57.8%,-25% (active),44.8%,-60.2% (active)
O=C1Nc2ccc(Cl)cc2/C1=C\c1c(-c2ccc(Cl)cc2)nc2sc(C3CC3)nn12,69.5%,26.5%,77.8%,9.28% (active),39.2%,71.5%,63.9%,7.42% (active),45%,50.7%
Cc1cc(=O)n2nnc3c4ccccc4ccc3n12,8.01% (active),27.3%,88.5%,49.3%,53.6%,61.8%,40.4%,104%,68.4%,47.6%
CC1(C)N=C(N)N=C(N)N1c1ccc(CCc2ccccc2)c(Cl)c1,26.2%,16.8%,36.3%,38%,36.3%,28.1%,23.7%,69.3%,104%,30.3%
CCOC(=O)N/N=C\C(C)=N\NC(=O)OCC,98.8%,99%,100%,102%,98.7%,108%,106%,115%,97.9%,99.9%
COc1ccc2c(c1)C(=O)c1c-2c(OCCN(C)C)nc2cc(OC)c(OC)cc12,32.2%,37.2%,117%,50.7%,74.2%,35%,63.9%,85.7%,41.8%,101%
CCOC(=O)c1ccoc1,102%,101%,90.7%,104%,93.3%,101%,101%,100%,108%,94.3%
CS(=O)(=O)Nc1ccc(Nc2c3ccccc3nc3cc(N)ccc23)cc1,21.6%,24.8%,56.6%,43.2%,32%,37.5%,15.3%,23.7%,96.5%,-14.5% (active)
